Measured values as given in ChEMBL document CHEMBL4513139, “CO-ADD screening of University of Strathclyde (UK) compounds”.
Results with a measured potency or affinity are listed apart.

What follows are molecules tested on Klebsiella pneumoniae. Conditions: Concentration 32 ug.mL-1; ASSAY_TEST Inhibition of Bacterial Growth; detection method Absorption (OD600); MEDIA CAMHB; plate type 384well; NBS; CORNING #3640; time 18 hr.

SMILES	Inhibition
COC(=O)CCC(=O)Nc1cc(C(=O)Nc2cc(C(=O)NCCN3CCOCC3)n(C)c2)n(C)c1.O=C(O)C(F)(F)F	8.45%
COC(=O)c1ccc(C(=O)Nc2cc(C(=O)Nc3cc(C(=O)NCCCN(C)C)n(C)c3)n(C)c2)cc1.O=C(O)C(F)(F)F	6.59%
CCOC(=O)CCC(NC(=O)c1ccc(NCc2cn(Cc3cnc(C)nc3N)nn2)cc1)C(=O)OCC (stereo not given)	-10.59%
COc1cccc(C(=N)Nc2cc(C(=O)Nc3cc(C(=O)NCCC(=N)N)n(C)c3)n(C)c2)c1.O=C(O)C(F)(F)F.O=C(O)C(F)(F)F	100.7%
COC(=O)CCC(=O)Nc1cc(C(=O)Nc2cc(C(=O)NCCCN(C)C)n(C)c2)n(C)c1.O=C(O)C(F)(F)F	-5.32%
CC(C)CCc1sc(NC(=O)c2cc(NC(=O)c3ccc(/C=C/c4cc5ccccc5nc4Cl)cc3)cn2C)nc1C(=O)NCCN1CCOCC1.O=C(O)C(F)(F)F	-4.36%
CC(=O)N(C(C)=O)c1cc(C(=O)Nc2cc(C(=O)NCCC(=N)N)n(C)c2)n(C)c1.O=C(O)C(F)(F)F	5.82%
COc1cccc(C(=N)Nc2cc(C(=O)Nc3cc(C(=O)Nc4cc(C(=O)NCCCN(C)C)n(C)c4)n(C)c3)n(C)c2)c1.O=C(O)C(F)(F)F.O=C(O)C(F)(F)F	5.64%
CN(C)CCCNC(=O)c1cc(NC(=O)c2cc(NC(=O)CCC(=O)O)cn2C)cn1C.O=C(O)C(F)(F)F	6.24%
Cn1cc(NC(=O)c2cc(NC(=O)c3sc(N)nc3C(F)(F)F)cn2C)cc1C(=O)NCCC(=N)N.O=C(O)C(F)(F)F	-8.6%
